High-throughput results as filed in PubChem BioAssay.
An excerpt weighted towards active compounds, which were near 2% of everything screened.
p53 PUMA act – mutant p53 pathway reactivation; SW480 PUMA-promoter luciferase; activation, % at 9.98 µM; actives 1.5% (n = 28,000); in the data active = activation above about 52%
ID4 SMM – ID4 (human) binding; actives 1.2% (n = 31,000); small molecule microarray, Flag-ID4 binding, fluorescence F/B; P47928; calls only; AID 624137; call rule not given here;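 note: a binder raises fluorescence above local background on the spot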
STK33 kin inh – inhibitors of human STK33 kinase; Q9BYT3; ADP-Glo luminescence, MBP substrate; inhibition, % at 12.5 µM; actives 0.44% (n = 27,000); AID 2322; in the data active = inhibition above about 20%
The depositor's hits bear a star; i = inactive; ? = inconclusive; . = no result given; + = active, no number.

SMILES	p53 PUMA act	ID4 SMM	STK33 kin inh
O=C(NCc1cccnc1)c1cccc(NC(=O)c2ccco2)c1	-2	+	-1
Cc1csc(Nc2ccc(F)c(Cl)c2)[n+]1C(C)C	.	.	-2
Cc1ccc(NC(=O)CCCn2cc([N+](=O)[O-])cn2)cc1C	4	i	-4
C[C@@H]1CCCCO[C@H](CN(C)S(=O)(=O)c2cccs2)[C@@H](C)CN([C@H](C)CO)C(=O)c2cc(NC(=O)CCC(F)(F)F)ccc2O1	.	.	-4
Cc1cc(C)nc(SCC(O)COc2ccccc2)n1 (stereo unspecified)	?	i	2
Cc1c(C(=O)C2C(=O)C(=O)N(Cc3cccnc3)C2c2ccc(F)cc2)cnn1-c1ccccc1 (stereo unspecified)	6	i	2
O=C1N[C@@H](Cc2ccccc2)C(=O)N2[C@@H]1C[C@@H](C(=O)NCc1ccc(F)cc1)[C@H]2c1ccc(O)cc1	.	+	-9
Cc1nnc(SCC(=O)Nc2ccc(OC(F)(F)F)cc2)s1	1	i	-4
Cc1ccc(NC(=O)c2ccc(OC(=O)CCN3C(=O)c4ccccc4C3=O)cc2)cc1	102*	i	10
CN(C)CCCCNC(=O)[C@@H]1C[C@@H]2C(=O)N[C@@H](CCCCN(C)C)C(=O)N2[C@@H]1c1ccc(O)cc1	.	.	1
COC(=O)CCCCCCC(=O)Nc1ccc(C=O)cc1	.	i	.
CC(=O)NCCNC(=O)c1cc2ccccc2oc1=O	-2	i	3
COc1cc(CO)ccc1OCC(=O)Nc1ccc(Br)cc1	?	i	2
Cc1cccnc1NC(=S)Nc1ccc(S(N)(=O)=O)cc1	66*	i	?
Cc1cccc(C)c1OCC(=O)Nc1ccc([N+](=O)[O-])cc1O	4	i	-3
CC(C)=CCC1C(=O)C(=O)c2ccccc2C1=O (stereo unspecified)	.	.	0
O=C(CS(=O)c1ccccc1[N+](=O)[O-])Nc1cccc(C(F)(F)F)c1 (stereo unspecified)	71*	i	-1
COc1ccccc1OCC(=O)Nc1cc(-c2nc3ccccc3[nH]2)ccc1C	15	+	3
Cc1cc(C)c(Cn2nc(C(C)(C)C)cc2C(=O)NN2CCOCC2)c(C)c1	.	.	-1
C[C@@H]1CCCCO[C@@H](CN(C)S(=O)(=O)c2cccs2)[C@@H](C)CN([C@@H](C)CO)C(=O)c2cc(NC(=O)CCCN(C)C)ccc2O1	7	+	.
O[C@H]1C=C2CCN3Cc4cc5c(cc4C(C23)[C@@H]1O)OCO5 (stereo partly specified)	.	.	2
O=C(CSc1nnc(-c2ccco2)o1)Nc1cccc2ccccc12	9	i	-2
O=C(COc1ccc(Br)cc1CO)Nc1ccccc1F	112*	i	-1
CN(CC(=O)O)S(=O)(=O)c1ccc2ccccc2c1	-10	i	7
O=C(CSc1nnc(-c2ccccc2)o1)Nc1cccc(F)c1	78*	i	-1
SMILES	p53 PUMA act	ID4 SMM	STK33 kin inh
O=C(COc1ccc(CO)cc1)Nc1ccccc1	66*	i	-6
CCCn1nnc(NC(=O)COc2ccccc2Cl)n1	64*	i	5
O=C(CC1(O)C(=O)N(Cc2ccccc2)c2ccc(Br)cc21)c1ccco1 (stereo unspecified)	1	i	0
COC(=O)c1cc(NC(=O)COc2ccc(Cl)cc2C)cc(C(=O)OC)c1	-3	i	1
CCOc1cc(C2c3c(oc4ccc(F)cc4c3=O)C(=O)N2CCc2ccc(OC)cc2)ccc1O (stereo unspecified)	-26	i	.
NCCCCCCNC(=O)[C@@H]1C[C@@H]2C(=O)NCC(=O)N2[C@@H]1c1cccc(OCCO)c1	.	+	-3
O=C(CSc1nc(-c2ccccc2)cc(C(F)(F)F)n1)Nc1ccc2c(c1)CCC2	-5	i	-6
O=C(O)CCc1ccc(-c2ccc(F)cc2)n1-c1cccc(C(=O)O)c1	39	i	8
Cc1ccc(NC(=O)COc2ccc(C(C)(C)C)cc2)c([N+](=O)[O-])c1	18	i	3
Cn1nnnc1SCC(=O)Nc1ccc2ccccc2c1	21	i	1
COc1cccc(/C=N/n2cnnc2)c1	.	.	3
